# Most compounds without a hit are left out; they make up all but 7.4% or so of the library.
# Rab9 prom act – qHTS Assay for Rab9 Promoter Activators; hit rate 2.8% among 320,000; Potency, µM (series often up to 9.22 µM), for the others: at the top dose activation, negative = inhibition, usual class: activators; Huh7 Rab9 promoter-luciferase reporter, luminescence, 24 h; further: % of control where 0% means no effect; nearly all actives have a fitted effect of over 60% in size
#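 Cell-based reporter: Huh7 stable for Rab9 promoter-driven luciferase, plated in reduced-serum medium with 10% FBS at 1500 cells/well, compound-treated 24 h at 37 °C, luminescence read after 10 min reagent.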
# ELG1 genotox – qHTS screen for small molecules that induce genotoxicity in human embryonic kidney (HEK293T) cells expressing luciferase-tagged ELG1; HEK293T ELG1-luciferase reporter, luminescence, 16 h; Potency, µM (titrated, usually from 46 µM), without a hit: at the top dose activity change, positive = activation, usual class: activators; hit rate 1.3% among 330,000; AID 504466, 2011; further: % of control where 0% means no effect; nearly all actives have a fitted effect of over 60% in size
#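 ELG1-luciferase HEK293T cells, 2,000/well; compound pinned in; 16 hr, 37 °C, 5% CO2; ONE-Glo, 30 min RT; luminescence on CCD imager.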
# NPC1 prom act – qHTS Assay for NPC1 Promoter Activators | AID 485313, 2010 | hit rate 2.4% among 320,000 | Huh7 NPC1 promoter luciferase reporter, 24 h | Potency, µM (doses to about 9.22 µM), without a hit: top-dose activation, usual class: activators; further: % of control where 0% means no effect; nearly all actives have a fitted effect of over 60% in size
#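 In 1536-well qHTS, Huh7 cells harboring an NPC1 promoter–luciferase construct received compound for 24 h; activation was quantified by luminescence following luciferase reagent addition.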
# SMN2 splice enh – qHTS Assay for Enhancers of SMN2 Splice Variant Expression; AID 1458, 2008; hit rate 2.8% among 210,000; HEK293 SMN2-luciferase splicing reporter, luminescence, 30-36 h; Potency, µM (top dose mostly 46.1 µM), inactives show top-dose activity change, positive = activation, actives largely listed as activators; further: % of control where 0% means no effect; nearly all actives have a fitted effect of over 55% in size
#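 qHTS luciferase splicing reporter: luminescence rises when SMN2 exon 7 is included in transfected HEK293 cells. Compound exposure lasted 30-36 h at 37C, with 4.5 mM final sodium butyrate as control, followed by a ONE-Glo read.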
# FLuc modulator – qHTS profiling assay for firefly luciferase inhibitor/activator using purifed enzyme and Km concentrations of substrates (counterscreen for miR-21 project); Luciferin 4-monooxygenase (Photinus pyralis), P08659; AID 588342, 2011; hit rate 6.9% among 360,000; Potency, µM (series often up to 57.5 µM), for inactives: at the highest dose activity change, negative = inhibition, hits mostly inhibitors; purified FLuc, Km substrates, luminescence inhibition;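 further: plate controls were vehicle for no effect and reference inhibitor for full effect; nearly all actives have a fitted effect of over 55% in size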
# Target sequence (P08659 whole entry, looked up): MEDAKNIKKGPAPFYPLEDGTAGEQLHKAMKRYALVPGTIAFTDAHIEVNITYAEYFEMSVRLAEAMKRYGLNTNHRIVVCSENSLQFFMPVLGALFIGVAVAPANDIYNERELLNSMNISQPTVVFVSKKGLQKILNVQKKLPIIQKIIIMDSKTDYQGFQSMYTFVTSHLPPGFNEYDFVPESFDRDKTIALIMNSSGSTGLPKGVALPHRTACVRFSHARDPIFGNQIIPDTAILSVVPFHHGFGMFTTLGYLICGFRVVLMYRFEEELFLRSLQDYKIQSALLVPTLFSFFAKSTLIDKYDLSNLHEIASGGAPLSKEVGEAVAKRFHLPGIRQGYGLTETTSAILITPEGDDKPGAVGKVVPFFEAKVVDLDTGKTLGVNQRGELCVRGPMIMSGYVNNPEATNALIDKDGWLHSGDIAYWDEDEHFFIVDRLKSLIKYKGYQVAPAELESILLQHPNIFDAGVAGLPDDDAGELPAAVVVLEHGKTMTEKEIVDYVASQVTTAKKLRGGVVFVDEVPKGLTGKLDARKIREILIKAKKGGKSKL
#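 Biochemical qHTS of compounds, final roughly 60 µM downward over six points, against 10 nM purified firefly luciferase using Km concentrations of substrates (10 uM D-luciferin, 10 uM ATP) in Tris acetate pH 7.5 buffer; luminescence output.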
# The depositor's hits bear a star; ? = inconclusive; · = no result shown; [ ] = another dose, or the depositor's remark. The call rests on the fitted dose curve; in most records, active means well fitted curve in the direction sought with a large enough effect; inconclusive means small, poorly fitted or top-dose-only effect, or another doubt; inactive means no such curve, though single readings can be large; an effect the other way counts as inactive or inconclusive. Potency means the concentration at half of the fitted maximal effect.
SMILES,Rab9 prom act,ELG1 genotox,NPC1 prom act,SMN2 splice enh,FLuc modulator
COc1ccc(/C=C2\SC(c3ccc(C)cc3)=NC2=O)cc1OC,-3%,14%,1%,3%,?
Cc1ccc(C(=O)Nc2cccc(C(=O)N/N=C/c3ccc(O)cc3)c2)cc1,2µM*,12%,1.4µM*,·,0.67µM*
O=C(N/N=C/c1c[nH]c2ccc(Br)cc12)c1ccc2c(c1)OCO2,-4%,-1%,-2%,23%,27µM*
Cc1ccc(-c2cc(C(=O)N(Cc3ccccc3)Cc3ccco3)no2)cc1F,·,·,·,·,0%
O=C1c2ccccc2C(=O)N1CCc1c[nH]c2ccccc12,3.5µM*,?,?,·,6.7µM*
Cc1cccc(Oc2nc3c(c(=O)n(C)c(=O)n3C)n2C)c1C,·,·,·,-1%,3%
CC(=O)/C=C(\C)Nc1ccc(-c2cnc(-c3ccccc3)o2)cc1,0.45µM*,2µM*,1µM*,4µM*,1.9µM*
Cc1ccc(N(Cc2ccccc2)C(=O)c2ccc(F)cc2)cc1,0%,4%,2%,·,0%
COCCNc1nc(C)nc2c1nc(-c1ccccc1)n2CCN1CCCC1,·,·,·,-2%,·
COc1ccc(C)cc1NC(=O)COc1cc(=O)n(C)c2ccccc12,·,·,·,-10%,-1%
Cc1cccc(OCC(=O)Nc2cccc(C(=O)OCc3cc(=O)n4nc(C(C)C)sc4n3)c2)c1,·,·,·,·,-14%
COc1ccccc1Cn1cc(C(=O)c2ccc(C)cc2)c(=O)c2cc(C)ccc21,·,·,·,1%,-2%
Fc1ccc(-c2nc3ccccc3[nH]2)cc1,2.5µM*,?,2.5µM*,10µM*,12µM*
Cc1cc2nn(-c3ccccc3)nc2cc1NC(=O)c1cccs1,2µM*,?,?,?,6µM*
Cc1ccc2c(c1)sc(=NC(=O)C1CC1)n2C,3.5µM*,?,2.5µM*,·,8.5µM*
O=C(COc1ccccc1)c1cn(CC(=O)N2CCCC2)c2ccccc12,-2%,1%,-1%,-8%,21µM*
O=C(c1ccco1)N1CCN(c2ncnc3c(-c4ccc(Cl)cc4)nsc23)CC1,9%,?,1%,·,6µM*
CC(NS(=O)(=O)c1cccc(Cl)c1)C(=O)Nc1ccc(-c2nc3ccccc3s2)cc1 (stereo not drawn),2.8µM*,?,?,20µM*,17µM*
CN1C(=O)N(C)C2=NNC=NC2(O)C1=O (stereo not drawn),·,·,·,-74%,·
O=C(NCCCN1CCOCC1)c1cc(-c2ccc3c(c2)OCO3)nc2ccccc12,2%,-5%,0%,4%,?
COc1cc(N/N=C/c2ccccc2O)ncn1,?,23µM*,?,?,15µM*
O=C(N/N=C\c1ccc(F)cc1)c1ccc(F)cc1,?,?,?,?,19µM*
CCOC(=O)C1CCCN(c2ncnc3c2cnn3-c2cccc(C)c2)C1 (stereo not drawn),28%,?,24%,17%,24µM*
COc1ccc(C(=O)N2CCC3(CCN(Cc4ccccc4OC)CC3)CC2)cc1,·,·,·,-16%,·
Cc1cc(C)n(-c2nnc(NC34CC5CC(CC(C5)C3)C4)nn2)n1,3.5µM*,?,2µM*,11µM*,2.4µM*
O=C(Cn1ncn2c(cc3cc(F)ccc32)c1=O)NC1CCCCC1,·,·,·,8%,4%
CCOC(=O)C(CCc1ccccc1)NC(C)C(=O)N1CCCC1C(=O)O (stereo not drawn),·,·,·,4%,·
COc1ccc2nc(NC(=O)c3ccc(-c4cccc([N+](=O)[O-])c4)o3)sc2c1,7%,4%,1%,-14%,-5%
COc1ccccc1N1CCN(C(=O)CSc2ncccc2-c2nc3ccccc3[nH]2)CC1,1%,4%,0%,-35%,24µM*
COc1ccc(-c2cc(C(=O)NCc3cccs3)no2)cc1,4.5µM*,?,2.5µM*,·,?

# Assay outcomes: PubChem, National Center for Advancing Translational Sciences (NCATS)
